Consider 9 molecules from PubChem BioAssay (NCI).

Compounds without any hit were thinned out: in the full panel of roughly 79,000, 15% have a hit. Unmarked numbers belong to inactive results. Active and inactive are the calls of the source. No stated cut-off is given here; in the data, active means growth inhibition above about 70%; inactive means the rest.

The nature of experiment [1]: NCI Yeast Anticancer Drug Screen. Data for the rad50 strain (AID 155).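 Further: 0% = growth of vehicle-only cultures of the same strain.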 Conditions: S. cerevisiae rad50 strain growth inhibition, hits give high values. An outline of the steps:
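Compounds were tested on a yeast strain with an engineered DNA damage repair alteration; the reported value is growth inhibition normalised to vehicle treatment.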

Experiment [2] can be described thus: NCI Yeast Anticancer Drug Screen. Data for the mec2-1 strain (AID 157). The note with it: S. cerevisiae mec2-1 strain, hits give high values. An outline of the steps:
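Mutant yeast (mec2-1) grown with compound; growth inhibition relative to vehicle control reported.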

Experiment [3] can be described thus: NCI Yeast Anticancer Drug Screen. Data for the sgs1 mgt1 strain (AID 161).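 Further: 0% = growth of cultures given vehicle only.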 The note with it: S. cerevisiae sgs1 mgt1 strain, hits give high values. An outline of the steps: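 This yeast growth screen uses a strain with defined DNA-repair lesions; compound-treated growth is compared with vehicle-treated growth.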
Experiment [4] is described as follows: NCI Yeast Anticancer Drug Screen. Data for the cln2 rad14 strain (AID 165).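 Further: 0% = growth equal to vehicle treated cultures.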 The note with it: S. cerevisiae cln2 rad14 strain, hits give high values. An outline of the steps: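 Readout is yeast growth inhibition versus vehicle-treated controls, using a strain with cln2 and rad14 alterations exposed to compound.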
The nature of experiment [5]: NCI Yeast Anticancer Drug Screen. Data for the bub3 strain (AID 167). Conditions: S. cerevisiae bub3 mutant strain, hits give high values. An outline of the steps:
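Growth of a checkpoint-deficient yeast mutant is measured after compound exposure. Values represent inhibition relative to vehicle.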

Experiment [6] can be described thus: NCI Yeast Anticancer Drug Screen. Data for the mlh1 rad18 strain (AID 175). Conditions: S. cerevisiae mlh1 rad18 strain growth inhibition, hits give high values. In short, it runs like this:
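Genetically defined yeast (DNA repair-deficient) exposed to compounds; growth inhibition determined relative to vehicle.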

Where [7] appears, read: at 5.0 µM (retest, dose inferred, filed as 0.5).
The mark [8] stands for this setting: at 50.0 µM (retest, dose inferred, filed as 5.0).

`CCN(CC)CCCCCCNc1cc(C)cc2ccc(C)nc12`: the growth inhibition in experiment [1] (setting [7]) is 8%; in experiment [1] (setting [8]), 59%; in experiment [1] (at 50.0 µM), 65.8%; in experiment [2] (setting [7]) it was 0%; in experiment [2] (setting [8]), 22%; in experiment [2] (at 50.0 µM), 45.7%. For the same molecule, the growth inhibition in experiment [3] (setting [7]) is 11%; in experiment [3] (setting [8]) it was 58%; in experiment [3] (at 50.0 µM), 39.1%; in experiment [4] (setting [7]) it was 0%; in experiment [4] (setting [8]) it was 36%; in experiment [4] (at 50.0 µM) it was 8.2%. For the same molecule, the growth inhibition in experiment [5] (setting [7]) is 7%; in experiment [5] (setting [8]) it was 62%; in experiment [5] (at 50.0 µM), 79.7% (active); in experiment [6] (setting [7]), 21%; in experiment [6] (setting [8]), 40%; in experiment [6] (at 50.0 µM), 47.5%.

For `COc1cccc2c1C(=O)c1c(O)c3c(c(O)c1C2=O)C[C@@](O)(/C(C)=N\NC(N)=O)C[C@@H]3OC1CC(N)C(O)C(C)O1` (some centres not stated), the growth inhibition was 30% in experiment [1] (setting [7]); 83% (active) in experiment [1] (setting [8]); 88.8% (active) in experiment [1] (at 50.0 µM); 52% in experiment [2] (setting [7]); 34% in experiment [2] (setting [8]); 43.8% in experiment [2] (at 50.0 µM). In addition, the growth inhibition in experiment [3] (setting [7]) is 6%; in experiment [3] (setting [8]), 30%; in experiment [3] (at 50.0 µM) it was 36.9%; in experiment [4] (setting [7]), 7%; in experiment [4] (setting [8]), 30%; in experiment [4] (at 50.0 µM) it was 1.5%. Further, the growth inhibition is 6% in experiment [5] (setting [7]); 45% in experiment [5] (setting [8]); 35.6% in experiment [5] (at 50.0 µM); 8% in experiment [6] (setting [7]); 7% in experiment [6] (setting [8]); 57% in experiment [6] (at 50.0 µM).

Take `O=C(CCN1CCOCC1)c1ccc(Oc2ccc(F)cc2)cc1`: the growth inhibition in experiment [1] (setting [7]) was 65%; in experiment [1] (setting [8]), 87% (active); in experiment [1] (at 50.0 µM), 67.2%; in experiment [2] (setting [7]) it was 64%; in experiment [2] (setting [8]) it was 95% (active); in experiment [2] (at 50.0 µM) it was 77% (active). In addition, the growth inhibition in experiment [3] (setting [7]) is 80% (active); in experiment [3] (setting [8]), 95% (active); in experiment [3] (at 50.0 µM) it was 85.2% (active); in experiment [4] (setting [7]), 64%; in experiment [4] (setting [8]) it was 66%; in experiment [4] (at 50.0 µM) it was 78.1% (active). Also, the growth inhibition in experiment [5] (setting [7]) is 88% (active); in experiment [5] (setting [8]) it was 98% (active); in experiment [5] (at 50.0 µM) it was 85.4% (active); in experiment [6] (setting [7]), 74% (active); in experiment [6] (setting [8]), 90% (active); in experiment [6] (at 50.0 µM) it was 88% (active).

Regarding `O=C(Nc1ccc(Cl)cc1Cl)C1C(=O)OC2(CCCCC2)OC1=O`, the growth inhibition in experiment [1] (setting [7]) was 24%; in experiment [1] (setting [8]), 96% (active); in experiment [1] (at 50.0 µM), 84.5% (active); in experiment [2] (setting [7]), 38%; in experiment [2] (setting [8]), 98% (active); in experiment [2] (at 50.0 µM) it was 89.8% (active). The growth inhibition is 30% in experiment [3] (setting [7]); 97% (active) in experiment [3] (setting [8]); 55.6% in experiment [3] (at 50.0 µM); 37% in experiment [4] (setting [7]); 98% (active) in experiment [4] (setting [8]); 62.8% in experiment [4] (at 50.0 µM). Besides, the growth inhibition in experiment [5] (setting [7]) is 45%; in experiment [5] (setting [8]), 98% (active); in experiment [5] (at 50.0 µM), 62.3%; in experiment [6] (setting [7]), 37%; in experiment [6] (setting [8]) it was 97% (active); in experiment [6] (at 50.0 µM), 87.2% (active).

Regarding `CCOC(=O)C(NC(=O)c1ccccc1)[CH](c1ccc(OC)cc1)[Sn]([c]1ccccc1)([c]1ccccc1)[c]1ccccc1` (configuration not stated), the growth inhibition in experiment [1] (setting [7]) is 65%; in experiment [1] (setting [8]) it was 89% (active); in experiment [1] (at 50.0 µM), 77.7% (active); in experiment [2] (setting [7]), 37%; in experiment [2] (setting [8]) it was 91% (active); in experiment [2] (at 50.0 µM) it was 75.2% (active). Further, the growth inhibition in experiment [3] (setting [7]) was 38%; in experiment [3] (setting [8]) it was 88% (active); in experiment [3] (at 50.0 µM), 79.2% (active); in experiment [4] (setting [7]) it was 26%; in experiment [4] (setting [8]), 48%; in experiment [4] (at 50.0 µM), 54.5%. The growth inhibition in experiment [5] (setting [7]) was 44%; in experiment [5] (setting [8]), 94% (active); in experiment [5] (at 50.0 µM) it was 79% (active); in experiment [6] (setting [7]), 64%; in experiment [6] (setting [8]), 86% (active); in experiment [6] (at 50.0 µM) it was 69.1%.

For the molecule `CSC(=S)NN=C1CCCC1`, the growth inhibition in experiment [1] (setting [7]) was 66%; in experiment [1] (setting [8]), 97% (active); in experiment [1] (at 50.0 µM) it was 87.5% (active); in experiment [2] (setting [7]) it was 57%; in experiment [2] (setting [8]) it was 98% (active); in experiment [2] (at 50.0 µM) it was 83.7% (active). Moreover, the growth inhibition in experiment [3] (setting [7]) is 61%; in experiment [3] (setting [8]), 97% (active); in experiment [3] (at 50.0 µM), 89.9% (active); in experiment [4] (setting [7]), 49%; in experiment [4] (setting [8]) it was 98% (active); in experiment [4] (at 50.0 µM), 57.8%. Further, the growth inhibition was 78% (active) in experiment [5] (setting [7]); 98% (active) in experiment [5] (setting [8]); 94.8% (active) in experiment [5] (at 50.0 µM); 58% in experiment [6] (setting [7]); 97% (active) in experiment [6] (setting [8]); 89.5% (active) in experiment [6] (at 50.0 µM).

Consider `O=C1/C(=C(/Br)I)c2ccccc2-c2ccccc21`, for which the growth inhibition in experiment [1] (setting [7]) was 98% (active); in experiment [1] (setting [8]) it was 87% (active); in experiment [1] (at 50.0 µM) it was 7.85%; in experiment [2] (setting [7]) it was 99% (active); in experiment [2] (setting [8]) it was 91% (active); in experiment [2] (at 50.0 µM), 58.9%. Also, the growth inhibition in experiment [3] (setting [7]) is 96% (active); in experiment [3] (setting [8]), 94% (active); in experiment [3] (at 50.0 µM), 64.3%; in experiment [4] (setting [7]), 53%; in experiment [4] (setting [8]) it was 90% (active); in experiment [4] (at 50.0 µM) it was 44%. Besides, the growth inhibition in experiment [5] (setting [7]) is 99% (active); in experiment [5] (setting [8]) it was 89% (active); in experiment [5] (at 50.0 µM) it was 75.7% (active); in experiment [6] (setting [7]), 99% (active); in experiment [6] (setting [8]), 88% (active); in experiment [6] (at 50.0 µM), 59%.

Take `O=C(O)c1ccccc1-c1c2ccc(=O)c(Br)c-2oc2c(Br)c(O)ccc12`: the growth inhibition was 13% in experiment [1] (setting [7]); 93% (active) in experiment [1] (setting [8]); 87.5% (active) in experiment [1] (at 50.0 µM); 42% in experiment [2] (setting [7]); 99% (active) in experiment [2] (setting [8]); 98% (active) in experiment [2] (at 50.0 µM). Further, the growth inhibition was 33% in experiment [3] (setting [7]); 98% (active) in experiment [3] (setting [8]); 99.5% (active) in experiment [3] (at 50.0 µM); 14% in experiment [4] (setting [7]); 96% (active) in experiment [4] (setting [8]); 97.5% (active) in experiment [4] (at 50.0 µM). Moreover, the growth inhibition was -1% in experiment [5] (setting [7]); 96% (active) in experiment [5] (setting [8]); 96.4% (active) in experiment [5] (at 50.0 µM); 49% in experiment [6] (setting [7]); 97% (active) in experiment [6] (setting [8]); 97.8% (active) in experiment [6] (at 50.0 µM).

For `CCOC(=O)Cc1cc(=O)oc2c(CN3CCN(c4ccc(C)cc4)CC3)c(O)ccc12`, the growth inhibition in experiment [1] (setting [7]) is 3%; in experiment [1] (setting [8]) it was 55%; in experiment [1] (at 50.0 µM), 60.8%; in experiment [2] (setting [7]), 3%; in experiment [2] (setting [8]) it was 77% (active); in experiment [2] (at 50.0 µM) it was 51.7%. Also, the growth inhibition in experiment [3] (setting [7]) was -1%; in experiment [3] (setting [8]) it was 87% (active); in experiment [3] (at 50.0 µM) it was 38.2%; in experiment [4] (setting [7]), 8%; in experiment [4] (setting [8]) it was 74% (active); in experiment [4] (at 50.0 µM) it was 1.2%. The growth inhibition was 7% in experiment [5] (setting [7]); 86% (active) in experiment [5] (setting [8]); 26.8% in experiment [5] (at 50.0 µM); 3% in experiment [6] (setting [7]); 81% (active) in experiment [6] (setting [8]); 78.8% (active) in experiment [6] (at 50.0 µM).
